Bioassay records deposited in PubChem BioAssay by Broad Institute.
aSyn UTR act: Activators via SNCA 5'UTR binding, MLPCN. alpha-synuclein 5'UTR reporter, activators screen. activity score, % (tested at 7.5 µM), hits read low. 300,000 tested, 7.1% active. AID 1814, 2009; in the data active = activity score below about -60%
Numbers stand for hits; – = inactive. Not all results are given here.

SMILES	aSyn UTR act
c1ccc(-c2ccc(CN3CCSCC3)cc2)cc1	-88
Cc1ccc2[nH]c3c(NCc4ccccc4)ncnc3c2c1	-95
COc1ccc(-c2cc3nc(CCl)[nH]c(=O)c3s2)cc1	–
CCc1ccc(/C=C2\SC(=S)N(CCCC(=O)Nc3ccccn3)C2=O)cc1	–
CCC(=O)Nc1sc(C(=O)Nc2ccccc2F)c(C)c1C(=O)OC	-64
Cc1cccc(-n2cc(-c3ccc([N+](=O)[O-])cc3)[nH]c2=S)c1	-80
Cc1ccc(SCn2nnc3ccccc3c2=O)c(C)c1	-147
CCSc1nn2c(=O)c3ccccc3nc2s1	-120
Cc1c(C(=O)Nc2cnccn2)oc2ccccc12	-106.9
CC(=O)c1cnc2nc(SCc3ccccc3C)nn2c1C	-75
Cc1onc(-c2ccccc2)c1C(=O)NC(=S)NNC(=O)c1ccc(O)cc1O	–
Cc1ccc(C(=O)Nc2cccnc2Cl)cc1Cl	-156.2
COc1ccc(CCNC(=O)C2CC(c3cccc([N+](=O)[O-])c3)=NO2)cc1 (centres undefined)	-112
CCc1ccc(Nc2nnc(SCC(=O)Nc3sccc3C(N)=O)s2)cc1	-86.3
CC(=O)c1ccc(OCc2cc(C(=O)N3CCOCC3)no2)cc1	-154
COc1ccccc1C(=O)NNC(=O)c1ccc(F)cc1	-92
c1coc(C2Nc3ccccc3-c3nc4ccccc4n32)c1 (centres undefined)	-93
COc1ccc(NC(=O)c2cccn(CC=C(C)C)c2=O)cc1	-78.6
O=c1nc2sc3ccccc3n2c(=O)n1-c1cccc(Cl)c1	-169
Cc1nn(-c2ccccc2)c(N)c1-c1ccccc1	-72
CN1CCc2c(sc(/N=C/c3cccs3)c2C(N)=O)C1	-75
O=C(Nc1nc2c(s1)CN(Cc1ccccc1)CC2)C1CCCC1	-82
O=C(O)c1ccccc1N/N=C\c1ccnc2ccccc12	–
O=C(c1ccc(Br)cc1)c1cc([N+](=O)[O-])ccc1N1CCCCC1	–
CCOc1ccc(OCc2ccc(C(=O)NCc3ccncc3)o2)cc1	-67
SMILES	aSyn UTR act
O=C(Nc1ccccc1)c1ccc(COc2ccccc2)cc1	-109.2
COCCN1CN=C(Nc2nc3ccccc3o2)NC1	-83
CN(Cc1nc(-c2cccs2)no1)CC(O)c1ccccc1 (centres undefined)	-62
CN1CCN(c2ccc(NC(=O)c3ccc(Cl)cc3Cl)cc2)CC1	-136
Cc1ccccc1-c1nc(Cc2ccccc2)no1	-129.1
C/C(=N\N=C\c1ccccc1)c1nnn(-c2nonc2N)c1C	-82.3
NS(=O)(=O)c1ccc(N/N=C/C=C/c2ccccc2[N+](=O)[O-])cc1	-177
Clc1ccc2nnnc(-c3ccccc3)c2c1	-375
COc1ccc(-c2cc3c(=O)n(CC(=O)NCCCN4CCC(Cc5ccccc5)CC4)ncn3n2)cc1	–
COc1ccc(NC(=O)c2cc(C(C)C)on2)c(OC)c1	-244
CCc1c(C)nc(SCC(=O)c2cccs2)c(C#N)c1C	-269
C/C(CC(=O)Nc1ccc(F)cc1)=N\NC(=O)c1ccccn1	-64
COC(=O)C1=C(N)Oc2cc(N(C)C)ccc2C1c1ccccc1OC (centres undefined)	–
C/C(N)=C(/C#N)C(=O)CSc1nnc(Nc2cccc(C)c2)s1	-180
CC(NC(=O)COC(=O)c1ccc2c(c1)S(=O)(=O)N=C1CCCCCN12)C12CC3CC(CC(C3)C1)C2 (centres undefined)	–
O=C(Cc1ccccc1F)Nc1ccccc1-c1ccccc1	-85
CCCn1cnc2cc(NCc3cccs3)ccc21	-161.1
C=CCn1c(C)cc(C(=O)COC(=O)c2ccc(N)c([N+](=O)[O-])c2)c1C	-142
NNC(=O)c1ccc(COc2ccc3ccccc3c2)cc1	-75.8
CCN(CC)CCN(C(=O)c1cc2c(ccc3ccccc32)oc1=O)c1nc2cc3c(cc2s1)OCCO3	–
Cn1cnc2cc(NC(=O)c3ccco3)ccc21	-71
Oc1[nH]c2ccccc2c1N=Nc1ccc(F)cc1	-171
Nc1ccc(O)c2c(=O)cc(-c3ccccc3Cl)oc12	-100.3
Clc1ccc(-c2n[nH]c3c2CCCC3)cc1	-69.9
NC(=O)c1sc2nc3c(c(-c4ccc(Cl)cc4)c2c1N)CCCC3	–
SMILES	aSyn UTR act
CCN(CC)c1ccc(C=Nc2ccc(N(C)C)cc2)c(O)c1	-83
Cc1oc2c(cc(NS(=O)(=O)c3ccc4c5c(cccc35)C(=O)N4)c3ccccc32)c1C(=O)OC(C)C	-69
C/C(=N/NS(=O)(=O)c1ccc(F)cc1)c1ccc(NC(=O)c2ccc(C)o2)cc1	-72
Cc1cc(OCC(=O)N2CCCCCC2)ccc1[N+](=O)[O-]	-148
Nc1nc2c(C(=O)N3CCOCC3)nnn2c2ccccc12	-66
Cc1ccc(C(=O)NCC(=O)N2CCCC(C(F)(F)F)C2)s1 (centres undefined)	-62
O=C(O)c1cc(N/N=C/c2c(O)ccc3ccccc23)ccc1Cl	-66
O=C(c1cc(-c2ccncc2)nc2c(Cl)cccc12)N1CCN(c2ccccc2F)CC1	–
Cc1cc(NC(=O)CSc2nc(-c3ccco3)cc(C(F)(F)F)n2)no1	–
O=C(CSc1ccccc1)NCCc1ccccc1	-61.6
COc1cc(/C=N/NC(N)=S)cc(Br)c1OCc1ccccc1F	-74
COC(=O)c1cc(Cl)c(NC(=O)c2cc3ccccc3o2)cc1OC	-154
COc1ccc(OCc2cc(C(=O)N3CCCN(C(C)=O)CC3)no2)c(Cl)c1	-75
CCOC(=O)c1sc2nccc(N(C)C)c2c1N=CNOCc1ccccc1	-91.9
O=C(NCCc1ccccc1)Nc1cccc(Cl)c1	-87.9
Cc1c(CCC(=O)N2CCC(C(=O)O)(c3ccccc3)CC2)c(=O)oc2cc3oc4c(c3cc12)CCCC4	–
c1cnc2c(OCc3nc4ccccc4[nH]3)cccc2c1	-293.0
C1CCN=C(Nc2nc3c(s2)CCCC3)CC1	-139
CC(C)(C)c1cc(NC(=O)c2cccc([N+](=O)[O-])c2)no1	-111
COc1ccc(C(=O)Nc2nc3cc4c(cc3s2)OCO4)c(OC)c1	-98
Oc1ccc2ccccc2c1N=Nc1ccccn1	–
CCOC(=O)c1c(C)[nH]c(C(=O)CSc2ccc(Cl)cc2)c1C	-129.5
CC(=O)c1cccc(N/C=C\C(=O)c2ccc(C)cc2)c1	-159
O=C(Cc1ccccc1)c1ccc(Cl)cc1	-73
c1ccc2[nH]c(CSc3nc4ccccc4s3)nc2c1	-111.6
SMILES	aSyn UTR act
COc1ccc(NC(=O)c2ccc3c(c2)OCO3)cc1Cl	-144.8
CN(/N=C/c1ccc(N(C)C)cc1)C1=NS(=O)(=O)c2ccccc21	-97.1
C/C(=N\Nc1cccc2cccnc12)c1ccc(N)cc1	-93
COC(=O)c1sccc1NC(=O)COc1ccc(C)cc1	-144
CC(=O)c1c(C)[nH]c(C(=O)NCCc2cccc(C)c2)c1C	-170
Cc1c(C(=O)N2CCN(C)CC2)oc2ccc(Br)cc12	-104
COc1ccc(/C(N)=N/OC(=O)c2ccc(C)c([N+](=O)[O-])c2)cc1	-165.4
CC(=C/c1ccccc1)/C=C1/SC(N2CCOCC2)=NC1=O	-102
O=C1CNC(=S)N1c1nc2ccccc2s1	–
O=C(N=C1SCC(=O)N1c1ccccc1Cl)c1ccco1	-174
